From PubChem BioAssay (NCI) come the findings set out here.

SMILES strings stand for the structures. About 83,000 compounds went through this panel and 20% of them were active in at least one assay; those are over-represented in the sample as a whole.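 Method: cells in 96-well plates; compound added at one concentration; 48 h incubation; percent growth measured; values under 10 scored active.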 A number with no mark means an inactive call. Active and inactive are the calls of the source.

One assay relates to SNB-19 CNS. The assay can be described thus: NCI-60 one-dose screen, 48 h (100 = growth as untreated, 0 = no growth, -100 = all killed). The note with it: 10 µM.
Take `COc1ccc(C2c3sc4ccc(C)cc4c3Oc3nc(N)nc(N)c32)cc1` (stereo not drawn): the growth is 84.5%.

For the molecule `Cc1cc(N=C2NC(=O)S/C2=C\c2ccc(F)cc2)n[nH]1`, the growth is 27.4%.

On to `Cn1cc(-c2nnc(N)nc2-c2c[nH]c3ccccc23)c2cc(Br)cnc21`, for which the growth was 66.6%.

As for `O=C(CC(=O)Nc1ccc(Oc2ncnc3scc(Nc4n[nH]c(=S)s4)c23)cc1)Nc1ccc(Cl)cc1`, the growth is 87.7%.

`O=C1NC2C=CC=CC2/C1=C1/SC(=S)N(C2CC(=O)N(c3ccc(Br)cc3)C2=O)C1=O` (stereo not drawn): the growth is 93.9%.

`CC1(C)CC(=O)C2=C(C1)N(Cc1ccc(C(=O)O)cc1)C1=C(C(=O)CC(C)(C)C1)C2c1ccc(Cl)cc1`: the growth is 112%.

As for `Cc1ccc2c(c1)C(=O)/C(=C/c1ccc([N+](=O)[O-])cc1)S2`, the growth was 92.4%.

Turning to `O=C(Nc1ccc(OCc2ccc(Cl)cc2)cc1)Nc1ccc(Cl)c(C(F)(F)F)c1`, the growth was 11%.

Turning to `Cn1cc(-c2nc(N)nnc2-c2c[nH]c3ccccc23)c2cc(Br)cnc21`, the growth was 44.9%.

As to `O=C(CSc1nc2ccccc2c(=O)n1-c1ccc(Cl)cc1)Nc1ccc(-c2nc3ccccc3[nH]2)cc1`, the growth is 18.3%.

Take `Cc1ccc2c(c1)C(=O)/C(=C/c1c[nH]c3ccccc13)S2`: the growth is 27.3%.

Take `COc1cccc(O)c1/C=C1\SCc2cc3c(OC)cccc3[o+]c21`: the growth was 101%.

In the case of `COc1cc(C2CC(c3ccc(Oc4ccc(Cl)cc4)cc3)=NN2c2nc(-c3ccc(Cl)cc3)c(C#N)c(N3CCOCC3)n2)cc(OC)c1OC` (stereo not drawn), the growth is 102%.

As to `O=C(Nc1ccc(OCC(=O)c2ccc(Cl)cc2)cc1)Nc1ccc(Cl)c(C(F)(F)F)c1`, the growth was 21.3%.

Consider `Cc1ccc2sc3c(c2c1)Oc1nc[nH]c(=O)c1C3c1cccc(F)c1` (stereo not drawn), for which the growth was 92.6%.

Consider `Cc1cc(N=C2NC(=O)/C(=C/c3cc(C(C)(C)C)c(O)c(C(C)(C)C)c3)S2)n[nH]1`, for which the growth is 21.1%.

With `COc1ccc(C2c3sc4ccc(C)cc4c3Oc3nc[nH]c(=O)c32)cc1` (stereo not drawn), the growth is 75.3%.

As to `COc1cccc(C(=O)CSc2nc(-c3ccc(OCc4ccccc4)c(OC)c3)c(C#N)c(=O)[nH]2)c1`, the growth was 70.7%.

As for `Cc1ccc(COc2ccc(NC(=O)Nc3ccc(Cl)c(C(F)(F)F)c3)cc2)cc1`, the growth was 75.8%.

In the case of `CC(C)(C)c1cc(/C=C2\S/C(=N/c3ncn[nH]3)NC2=O)cc(C(C)(C)C)c1O`, the growth was 23.7%.

As for `Cn1cc(/C=C(/SS/C(=C/c2cn(C)c3cccc(C(=O)O)c23)C(=O)O)C(=O)O)c2c(C(=O)O)cccc21`, the growth is 102%.

As for `COc1ccc(C(=O)COc2ccc(NC(=O)Nc3ccccc3)cc2)cc1`, the growth is 93.3%.

On to `CCn1c(SCC(=O)Nc2ccc(-c3nc4ccccc4[nH]3)cc2)nc2ccccc2c1=O`, for which the growth is -63.5% (active).

For the molecule `O=C(Nc1ccc(OCc2ccc(F)cc2)cc1)Nc1ccc(Cl)c(C(F)(F)F)c1`, the growth was 18.3%.

Consider `O=C(CC(=O)Nc1ccc(Oc2ncnc3scc(Nc4n[nH]c(=S)s4)c23)cc1)Nc1ccc(Br)cc1`, for which the growth was 99.9%.

As for `COc1ccc(C(=O)COc2ccc(NC(=O)Nc3ccc(Cl)c(C(F)(F)F)c3)cc2)cc1`, the growth is 21.9%.

Regarding `O=C(Nc1ccc(Oc2ncnc3scc(Nc4n[nH]c(=S)s4)c23)cc1)C1(C(=O)Nc2cccc(C(F)(F)F)c2)CC1`, the growth is 99.6%.

For `O=C1NC(=S)S/C1=C\c1cn(-c2ccccc2)nc1-c1ccc([N+](=O)[O-])cc1`, the growth is 18.7%.

For the molecule `O=C(CSc1nc2ccccc2c(=O)n1-c1ccc(Cl)cc1)Nc1ccc(-c2nc3ccc([N+](=O)[O-])cc3[nH]2)cc1`, the growth is 48.7%.

In the next assay the test system is U251 CNS. The description is as above. As to conditions: 10 µM.
In the case of `COc1ccc(C2c3sc4ccc(C)cc4c3Oc3nc(N)nc(N)c32)cc1` (stereo not drawn), the growth was 83.1%.

Turning to `Cc1cc(N=C2NC(=O)S/C2=C\c2ccc(F)cc2)n[nH]1`, the growth was 5.06% (active).

For the molecule `Cn1cc(-c2nnc(N)nc2-c2c[nH]c3ccccc23)c2cc(Br)cnc21`, the growth was 45.5%.

`O=C(CC(=O)Nc1ccc(Oc2ncnc3scc(Nc4n[nH]c(=S)s4)c23)cc1)Nc1ccc(Cl)cc1`: the growth is 90.4%.

`O=C1NC2C=CC=CC2/C1=C1/SC(=S)N(C2CC(=O)N(c3ccc(Br)cc3)C2=O)C1=O` (stereo not drawn): the growth is 91.4%.

Consider `CC1(C)CC(=O)C2=C(C1)N(Cc1ccc(C(=O)O)cc1)C1=C(C(=O)CC(C)(C)C1)C2c1ccc(Cl)cc1`, for which the growth is 105%.

In the case of `Cc1ccc2c(c1)C(=O)/C(=C/c1ccc([N+](=O)[O-])cc1)S2`, the growth is 77.8%.

As to `O=C(Nc1ccc(OCc2ccc(Cl)cc2)cc1)Nc1ccc(Cl)c(C(F)(F)F)c1`, the growth was 6.47% (active).

Turning to `Cn1cc(-c2nc(N)nnc2-c2c[nH]c3ccccc23)c2cc(Br)cnc21`, the growth is 8.89% (active).

Turning to `O=C(CSc1nc2ccccc2c(=O)n1-c1ccc(Cl)cc1)Nc1ccc(-c2nc3ccccc3[nH]2)cc1`, the growth is -61.4% (active).

As to `Cc1ccc2c(c1)C(=O)/C(=C/c1c[nH]c3ccccc13)S2`, the growth was 22.7%.

Take `COc1cccc(O)c1/C=C1\SCc2cc3c(OC)cccc3[o+]c21`: the growth is 114%.

Turning to `COc1cc(C2CC(c3ccc(Oc4ccc(Cl)cc4)cc3)=NN2c2nc(-c3ccc(Cl)cc3)c(C#N)c(N3CCOCC3)n2)cc(OC)c1OC` (stereo not drawn), the growth was 102%.

Regarding `O=C(Nc1ccc(OCC(=O)c2ccc(Cl)cc2)cc1)Nc1ccc(Cl)c(C(F)(F)F)c1`, the growth was 35.6%.

As to `Cc1ccc2sc3c(c2c1)Oc1nc[nH]c(=O)c1C3c1cccc(F)c1` (stereo not drawn), the growth was 97.1%.

As to `Cc1cc(N=C2NC(=O)/C(=C/c3cc(C(C)(C)C)c(O)c(C(C)(C)C)c3)S2)n[nH]1`, the growth is 6.8% (active).

`COc1ccc(C2c3sc4ccc(C)cc4c3Oc3nc[nH]c(=O)c32)cc1` (stereo not drawn): the growth was 73.5%.

Consider `COc1cccc(C(=O)CSc2nc(-c3ccc(OCc4ccccc4)c(OC)c3)c(C#N)c(=O)[nH]2)c1`, for which the growth is 79.2%.

Consider `Cc1ccc(COc2ccc(NC(=O)Nc3ccc(Cl)c(C(F)(F)F)c3)cc2)cc1`, for which the growth is 69.8%.

As for `CC(C)(C)c1cc(/C=C2\S/C(=N/c3ncn[nH]3)NC2=O)cc(C(C)(C)C)c1O`, the growth was 2.45% (active).

Regarding `Cn1cc(/C=C(/SS/C(=C/c2cn(C)c3cccc(C(=O)O)c23)C(=O)O)C(=O)O)c2c(C(=O)O)cccc21`, the growth is 99.6%.

As to `COc1ccc(C(=O)COc2ccc(NC(=O)Nc3ccccc3)cc2)cc1`, the growth was 86.5%.

Regarding `CCn1c(SCC(=O)Nc2ccc(-c3nc4ccccc4[nH]3)cc2)nc2ccccc2c1=O`, the growth is -74.9% (active).

On to `O=C(Nc1ccc(OCc2ccc(F)cc2)cc1)Nc1ccc(Cl)c(C(F)(F)F)c1`, for which the growth is 10.3%.

In the case of `O=C(CC(=O)Nc1ccc(Oc2ncnc3scc(Nc4n[nH]c(=S)s4)c23)cc1)Nc1ccc(Br)cc1`, the growth was 103%.

Regarding `COc1ccc(C(=O)COc2ccc(NC(=O)Nc3ccc(Cl)c(C(F)(F)F)c3)cc2)cc1`, the growth was 24.3%.

As for `O=C(Nc1ccc(Oc2ncnc3scc(Nc4n[nH]c(=S)s4)c23)cc1)C1(C(=O)Nc2cccc(C(F)(F)F)c2)CC1`, the growth was 110%.

`O=C1NC(=S)S/C1=C\c1cn(-c2ccccc2)nc1-c1ccc([N+](=O)[O-])cc1`: the growth was 9.35% (active).

In the case of `O=C(CSc1nc2ccccc2c(=O)n1-c1ccc(Cl)cc1)Nc1ccc(-c2nc3ccc([N+](=O)[O-])cc3[nH]2)cc1`, the growth was 20.6%.
